In PubChem BioAssay (NCI) one finds growth data, which are given here for 14 compounds.

What all share (assay): NCI-60 one-dose screen, 48 h (100 = growth as untreated, 0 = no growth, -100 = all killed)
Conditions in all cases: 10 µM unless noted

Test [1] has as its system NCI-H23 lung.
In test [2] the test system is NCI-H226 lung.
Test [3] relates to NCI-H322M lung.
The test system of test [4] is HOP-62 NSCLC.
Test [5] concerns NCI-H460 lung.
The test system of test [6] is HOP-92 NSCLC.
The subject of test [7] is NCI-H522 lung.
In test [8] the test system is A549/ATCC NSCLC.
In test [9] the test system is COLO 205 colon.
In test [10] the test system is 786-0 renal.

This is part of a sample that, as a whole, favours compounds with a hit. Of some 83,000 tested, about 20% had one in any assay.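 Plates (96-well) were seeded with cells, treated with compound at one concentration, and incubated for 48 hours before percent growth was determined.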 Unmarked numbers belong to inactive results. Active and inactive are the calls of the source. The calls were made as follows: active = growth percent below 10; inactive = the rest.

Consider `N#C/C(=C\c1ccc([N+](=O)[O-])s1)c1nc2cc(Br)ccc2s1`, for which the growth in [1] is -27.8% (active); in test [2], -75.9% (active); in [3] it was 85.6%; in [4], -35.5% (active); in test [5], -26.9% (active); in test [6] it was -55.2% (active). Also, the figures for the growth in [7], in [8] and in test [9] were -45.4% (active), 5.93% (active) and -74.8% (active), respectively.

Regarding `CSc1nc2sc3cccc(Cl)c3n2c(=N)c1C#N`, the growth was 90.5% in test [1]; 93.5% in [2]; 99.8% in test [3]; 97% in test [4]; 102% in [5]; 82.4% in test [6]. For the same compound, the growth in [7] is 78.9%; in [8], 100%; in [9] it was 56.1%.

Take `COc1cc2nc(-c3ccc(C(F)(F)F)cc3)cc(OCCCN3CCCC3)c2cc1OC`: the growth in test [1] is 57.3%; in test [2] it was -8.25% (active); in [3], 62.8%; in [4], 63.6%; in [5], 22%; in test [6], 23.2%. The growth was 28.5% in test [7], 39.9% in test [8], 48.4% in test [10] and 22.1% in [9].

For the compound `O=C(C[n+]1cccc2ccccc21)c1ccc(O)c(O)c1`, the growth in [1] was 78.5%; in [2] it was 62.1%; in test [3], 93.5%; in test [4], 102%; in [5] it was 92.6%; in test [6], 73.2%. Further, the growth was 20.9% in test [7], 84.4% in test [8] and 56.4% in test [9].

In the case of `N#C/C(=C\c1ccc(C(F)(F)F)cc1)c1cc2ccccc2[nH]1`, the growth was 98.1% in test [1]; 101% in test [2]; 100% in test [3]; 99.8% in [4]; 97.7% in test [5]; 119% in [6]. Moreover, the growth in test [7] was 84.5%; in [8] it was 100%; in [9], 113%.

`COc1cc(C2=C(c3cn(C)c4ccccc34)COC2=O)cc(OC)c1OC`: the growth in [1] was 14.2%; in [2], 15.3%; in test [3], 26.6%; in test [4], 31.7%; in test [5], 3.03% (active); in test [6], 19.1%. Besides, the growth in test [7] was 3.38% (active); in [8], 18.4%; in [10] it was 20.9%; in [9], -4.65% (active).

As to `CC1(C)CC(O)CCCCCCOc2c(CN)cccc2NC(=O)c2nc(cnc2N)-c2ccc(cc2)S1(=O)=O` (configuration not stated), the growth was 28% in [1]; 48.6% in test [2]; 44.4% in test [3]; 44.7% in test [4]; -30.2% (active) in test [5]; 115% in test [6]. Further, the growth in [7] was 12.6%; in test [8], 27.9%; in test [10], -15.4% (active); in test [9], 22.9%.

Regarding `COc1ccc(C(=O)C2C(C#N)C(C#N)C3C=Cc4ccccc4N32)cc1` (configuration not stated), the growth in test [1] was 37.9%; in test [2], 77.6%; in [3], 53.5%; in test [4], 30.1%; in [5], 19.1%; in [6], 84.1%. Besides, the values for the growth in test [7], in test [8] and in test [9] were 0.174% (active), 29.9% and -5.52% (active), respectively.

For the compound `COc1ccc(OC)c(CCn2cncc2-c2c[nH]c3ccccc23)c1`, the growth was 55.6% in test [1]; 68.3% in test [2]; 82.8% in test [3]; 74.3% in [4]; 92% in test [5]; 46.7% in [6]. In addition, the growth is 71% in test [7], 90.8% in [8] and 90.1% in test [9].

`Oc1c(Cl)cc(Cl)c(Cl)c1CNCCNCc1c(O)c(Cl)cc(Cl)c1Cl`: the growth in [1] is 24.7%; in test [2] it was 56.2%; in test [3] it was 21.8%; in test [4], 25%; in test [5], 13%; in [6] it was 27.8%. Besides, the figures for the growth in test [7], in [8] and in test [9] were 14.9%, 13.4% and 13.3%, respectively.

Take `CCOC(=O)c1cc(C(=O)c2ccc(Br)cc2)n2ccc(/C=C/c3cc[n+](CC(=O)c4ccc(OC)cc4)cc3)cc12`: the growth was 92.5% in [1]; 101% in test [2]; 96.2% in [3]; 100% in test [4]; 96.4% in [5]; 96.4% in [6]. The growth in [7] is 91.8%; in test [8] it was 73.3%; in test [9] it was 91.7%.

Take `N#C/C(=C\c1ccc(Cl)cc1)n1nnc2cc(F)c(F)cc21`: the growth in test [1] was 30%; in test [2], 83.8%; in test [3] it was 33.9%; in [4], 59.1%; in test [5], -22.2% (active); in test [6], 5.41% (active). Also, the growth in test [7] is 3.72% (active); in [8], 32.8%; in test [10], 14.7%; in [9] it was 8.61% (active).

Turning to `CCN1C(=O)/C(=C/C(=O)OC)S/C1=N\NC(=O)c1cc2ccc1/C=C\c1ccc(cc1)/C=C\2`, the growth in test [1] was 99.6%; in test [2] it was 92.7%; in test [3], 92.3%; in test [4] it was 101%; in [5], 104%; in test [6], 81.6%. The growth in test [7] was 59.7%; in [8] it was 96.6%; in test [10] it was 90.6%; in test [9] it was 108%.

`COc1cc(NC(C)CCCNC(=O)CCC(=O)NCCCNCCCCCCCCNCCCNC(=O)CCC(=O)NCCCC(C)Nc2cc(OC)cc3cccnc23)c2ncccc2c1` (configuration not stated): the growth in test [1] was 54.4%; in [2], 44.5%; in test [3], 32.9%; in [4], 85.2%; in test [5], 87.4%; in test [6], 54.2%. Also, the growth is 47.3% in [7], 63% in test [8], 92.6% in [10] and 14.7% in [9].
